D2 PAM-1 = positive allosteric modulators of human D2 dopamine receptor; P14416; DiscoveRx D2 beta-arrestin cells, luminescence, 90 min; 100% = 57 uM dopamine signal; potentiation, % (test concentration not listed); 0.23% of 360,000 active; AID 624464; in the data active = potentiation above about 50%
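D2 cells co-treated with compound plus 50 nM dopamine (EC20) for 90 min at 37 deg C to detect potentiation. Beta-arrestin recruitment was read as enzyme-fragment luminescence after 1 h at ambient temperature. Full response was set by 57 uM dopamine.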
B2AR arrestin = beta2AR (human) beta-arrestin recruitment activity | P07550 | beta-arrestin recruitment to beta2AR, cell-based reporter | Potency, µM (titrated, usually from 46.1 µM), without a hit: top-dose activation, most hits filed as activators | 0.02% of 330,000 active | AID 492947; active = well fitted activation curve with a large enough effect;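 note: potency is the fitted concentration of half-maximal effect; 0% = DMSO controls and full agonism = EC100 isoproterenol or metaproterenol; nearly all actives have a fitted effect of over 65% in size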
Target sequence (P07550 whole entry, looked up): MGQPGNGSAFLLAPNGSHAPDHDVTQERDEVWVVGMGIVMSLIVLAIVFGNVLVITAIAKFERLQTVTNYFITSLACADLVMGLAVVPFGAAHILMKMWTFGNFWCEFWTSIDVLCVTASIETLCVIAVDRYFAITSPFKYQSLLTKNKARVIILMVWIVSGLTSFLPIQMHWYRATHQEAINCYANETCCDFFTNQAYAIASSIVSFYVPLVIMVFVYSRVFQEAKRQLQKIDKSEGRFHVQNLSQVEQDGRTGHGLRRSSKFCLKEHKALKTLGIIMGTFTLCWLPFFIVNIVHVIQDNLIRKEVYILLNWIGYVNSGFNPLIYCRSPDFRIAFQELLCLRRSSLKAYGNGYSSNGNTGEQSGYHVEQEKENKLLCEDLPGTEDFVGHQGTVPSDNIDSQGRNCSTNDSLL
D2 ag-1 = D2 dopamine receptor (human) agonism | P14416 | HEK293 T-REx D2 cells, calcium flux agonist mode | activation, % at 2 µM | 0.53% of 340,000 active | AID 485358;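 active = activation over 3 SD above normal in the single-dose calcium agonist read, cut at about 30% in these data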; note: 0% is about no effect
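Calcium-flux readout, 1 cycle/sec over 180 s following compound pin transfer, in inducible HEK293 Trex D2 cells (force-coupled); dopamine controls included. Positive calcium responses during this window marked compounds as potential agonists.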
D2 antag = antagonizes the human D2 dopamine receptor; AID 485344; P14416; inhibition, % at 10 µM; 2% of 340,000 active; HEK293 TREx D2 cells, calcium flux, dopamine EC80; in the data active = inhibition above about 30%; inactive = below that, where a call was filed; note: 0% is about no effect
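Read-out: kinetic calcium fluorescence (1 cycle/s) in inducible HEK293 T-REx D2 cells after an EC80 dopamine addition that followed 180 s compound preincubation. Loss of the dopamine response indicates antagonism.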
D2 PAM-2 = positively modulates the human D2 dopamine receptor allosterically | P14416 | HEK293 T-REx D2, calcium flux, EC20 dopamine potentiation | potentiation, % at 10 µM | 0.34% of 340,000 active | AID 485347;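 active = potentiation over 3 SD above the plate norm, cut at about 30% in these data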; note: 0% is about no effect
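Tetracycline-induced Hek293 Trex D2 cells, force-coupled to calcium, loaded with no-wash calcium dye. Compound added with 180 s kinetic read for agonism, then EC20 dopamine and a further 180 s read for potentiation.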
D2 ag-2 = human D2 receptor agonism in beta-arrestin assay | 0.084% of 360,000 active | P14416 | activation, % (test concentration not listed) | DiscoveRx PathHunter D2 beta-arrestin, luminescence, 90 min; 100% = 57 uM dopamine signal | AID 624465; in the data active = activation above about 40%
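DiscoveRx PathHunter D2 beta-arrestin cells (2,100/well) attached overnight, then compound-stimulated 90 min at 37 C in HBSS/10 mM HEPES/0.1% Tween-20 buffer; beta-galactosidase complementation read by luminescence after 1 h at ambient temperature. Dopamine 57 uM final (EC100) as control.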
An asterisk follows results filed as active; u = inconclusive; x = no result shown. Sampled rows, rich in hits. Any-hit rate of the full collection: about 2.4%.

SMILES | D2 PAM-1 | B2AR arrestin | D2 ag-1 | D2 antag | D2 PAM-2 | D2 ag-2
CCCCC1(CC)COC(c2ccccc2)OC1 (stereo not drawn) | -5 | x | x | x | x | 1
COc1ccc(CC(=O)NNC(=O)c2ccccc2)cc1OC | 0 | -1% | x | x | x | -3
COc1ccc(CCNC(=O)C2CC(=O)N(C3CCCCCCC3)C2)cc1OC (stereo not drawn) | 0 | 0% | 0 | 93* | -23 | -3
CN(C(=O)CN1CCCCCC1)c1c(N)n(Cc2ccccc2)c(=O)[nH]c1=O | -9 | 0% | 0 | -22 | 1 | -10
COC(=O)c1ccc(NC(=O)c2c(C(=O)Nc3ccccc3)sc3nc(C)cc(=O)n23)cc1 | -10 | 0% | 1 | 4 | 3 | -2
CC(C)Cc1nnc(NC(=O)CCC(=O)N2CCN(c3ccccc3)CC2)s1 | -8 | 0% | 3 | -9 | 8 | 3
CC1CCN(Cc2c(C(=O)N/N=C/c3cc(Br)ccc3O)nnn2-c2nonc2N)CC1 | -3 | 0% | 2 | 8 | 6 | -4
COc1ccc(-c2csc(NC(=O)C3=COCCO3)n2)c(OC)c1 | 10 | 0% | 0 | 4 | -4 | -1
CN1CCN(c2nc(-c3cccs3)nc3ccccc23)CC1 | -21 | -1% | 0 | 32* | -20 | -6
C=CCc1ccccc1OCC(O)CN1CCN(c2ccccc2OC)CC1 (stereo not drawn) | -24 | -1% | 1 | -7 | -27 | 1
CCCC(C)c1nc(C(N)=O)c2[nH]c(=O)n(-c3ccc(OC)cc3OC)c2n1 (stereo not drawn) | -6 | -1% | 14 | -10 | -1 | 0
CN1CCN(c2nc(Nc3ccccc3)nc(N)c2[N+](=O)[O-])CC1 | -17 | 0% | -1 | 83* | -25 | -2
Cc1ccc(NS(=O)(=O)c2cc(C(=O)Nc3cccc(N(C)S(C)(=O)=O)c3)ccc2C)c(C)c1 | 24 | 0% | 0 | 14 | 2 | 6
COc1cc(C#N)ccc1OCC(=O)N1CCc2ccccc2C1 | -6 | 0% | -1 | 2 | 38* | -6
Cc1cccc(C)c1NC(=O)CN(C)S(=O)(=O)c1ccc2[nH]c3c(c2c1)CCCC3 | x | x | x | x | 1 | x
CC(C)CCNC(=O)CCn1c(=S)oc2ccccc21 | -7 | 0% | 0 | -2 | 44* | -5
O=C(CCCN1Cc2ccccc2C1)c1ccc(F)cc1 | -23 | -1% | 0 | 79* | -6 | -3
CSc1ccc(C2Nc3cccc4cccc(c34)N2)cc1 | 58* | -1% | 0 | -11 | 8 | 54*
CCOc1ccccc1NC(=O)CSc1nnc(NC(=O)c2ccco2)s1 | -19 | 9% | -3 | -20 | 17 | -3
Nn1c(SCCOc2ccccc2)nnc1-c1cccnc1 | -2 | -1% | 1 | 33* | 1 | -4
O=C1Nc2ccccc2Oc2cc(Oc3ccc(Cl)cc3)ccc21 | x | x | 1 | x | 4 | x
CCN1CCN(S(=O)(=O)c2ccc(Cl)c(C(=O)NC(C)(C)C)c2)CC1 | -3 | 0% | 5 | 30* | -9 | -5
CCN1CCN(c2nc(Nc3ccc(OC)cc3)nc(N)c2[N+](=O)[O-])CC1 | -22 | 0% | -1 | 41* | -10 | 0
Cc1ccc(CN(CC(O)COc2cccc3[nH]cc(C)c23)C(C)(C)C)cc1 (stereo not drawn) | -9 | 0% | -1 | 7 | 4 | -5
O=C(C1COc2ccccc2O1)N1CCOCC1 (stereo not drawn) | 5 | -4% | 1 | 15 | -6 | -2
SMILES | D2 PAM-1 | B2AR arrestin | D2 ag-1 | D2 antag | D2 PAM-2 | D2 ag-2
CCOC(=O)C1CCN(C(=O)Nc2ccc3oc(C)nc3c2)CC1 | -3 | 0% | x | x | x | -2
O=C(C1COc2ccccc2O1)N1CCN(c2ccccc2)CC1 (stereo not drawn) | -13 | 0% | 0 | 41* | -4 | -1
Cc1cc2oc(=O)cc(CN3CCN(S(=O)(=O)/C=C/c4ccccc4)CC3)c2cc1C | -9 | -1% | 36* | -4 | -17 | 0
Cc1ccccc1C(=O)Nc1cccc(C(=O)Nc2ccccc2C(=O)O)c1 | 18 | 0% | 0 | 2 | 33* | 3
O=S(=O)(/C=C/c1ccccc1)Oc1ccccc1 | 3 | 0% | 0 | 1 | -8 | 0
O=C(Cc1cccs1)Nc1nnc(Cc2ccc(F)cc2)s1 | x | 0% | 23 | -5 | -11 | x
C=CCn1c(SCC(=O)Nc2ccc(C(=O)OCC)cc2)nnc1-c1sc(N)nc1C | 23 | 0% | 1 | 31* | 0 | -9
O=C(NCCCN1CCCC1=O)Nc1ccc([N+](=O)[O-])cc1 | -5 | 0% | 0 | 35* | 8 | -19
CC(C)Sc1oc(-c2ccco2)nc1S(=O)(=O)c1ccccc1 | -15 | 8% | -3 | 33* | -3 | -3
NC(=O)c1c(NC(=O)CS(=O)(=O)c2ccc(Cl)cc2)sc2c1CCCCC2 | x | x | -2 | x | 9 | x
COc1ccc(CCNC(=O)CCN2C(=O)C3CC=CCC3C2=O)cc1OC (stereo not drawn) | -6 | 3% | 1 | 64* | 2 | -3
COc1ccc2nc(SC)c(C#N)cc2c1 | 5 | 0% | -1 | 55* | -5 | 0
C1CN=C(NC23CC4CC(CC(C4)C2)C3)C1 | -3 | -2% | 0 | -7 | 3 | -1
Cc1ccc(S(=O)(=O)N2CCOCC2)cc1C(=O)Nc1nc2ccccc2[nH]1 | 9 | -1% | 0 | -6 | 17 | 0
CCC(=O)c1ccc(OCC(O)CN2CCN(S(=O)(=O)N3CCCCC3)CC2)cc1 (stereo not drawn) | -20 | 0% | 1 | 6 | x | -2
CC(NC(=O)C1CCC1)c1ccc(Cl)cc1 (stereo not drawn) | -9 | 0% | 0 | -1 | -7 | -1
CNC(=O)c1c(NC(=O)c2ccc(S(=O)(=O)N3CCC(C)CC3)cc2)sc2c1CCC2 | x | x | -10 | x | 0 | x
Cc1oc2c(CN3CCC(C)CC3)c(O)ccc2c(=O)c1-c1ccccc1 | -11 | 0% | -1 | 44* | -4 | -4
Cc1ccc2c(c1)N(CC(=O)N1CCN(c3ccccc3)CC1)C(=O)C(C)O2 (stereo not drawn) | -1 | -1% | 15 | -24 | -5 | -4
Cc1nc(N2CCN(C(=O)c3ccco3)CC2)[nH]c(=O)c1C | 6 | 0% | 0 | -1 | 0 | u
Cc1cc(NC(=O)CSc2nnc(-c3cccs3)n2N)no1 | -7 | 0% | 0 | 39* | 10 | -2
CCCc1nnc(NC(=O)c2nc(S(=O)(=O)Cc3cccc(C)c3)ncc2Cl)s1 | -26 | 0% | -1 | -13 | 30* | -8
COCCn1c(SCC(=O)NCc2ccco2)nnc1-c1c[nH]c2ccccc12 | -4 | 0% | x | x | x | -1

Compound activity from PubChem BioAssay.
